High-throughput results from PubChem.
Shown are actives, neighbours in structure and some others; about 3.5% of the full set was active somewhere.
Pf apPOL block = Pf-apPOL DNA polymerase inhibition | Recombinant Pf-apPOL, molecular beacon fluorescence, 1.5 h | inhibition, % at 10 µM | actives 0.25% (n = 210,000) | AID 1794808
mHTT CaM bind = inhibitors of human mutant huntingtin-calmodulin interaction; actives 3.6% (n = 190,000); P42858; inhibition, % at 15 µM; AlphaScreen His-mHTT/GST-CaM binding, luminescence; AID 1671202
Of the large screens only hits and unclear results are named; the others gave an inactive call. No stated cut-off is given here; in the data, active means inhibition above about 50%; inactive means the rest.

OCc1nc2ccccc2n1CCOc1ccc(Br)cc1	none
COc1ccc(SC[C@H](Cc2ccccc2)N2CCN(CC(C)C)CCC2=O)cc1	none
COc1ccccc1C(=O)N1CCCC1c1c(C)noc1C (centres undefined)	none
COc1cc([N+](=O)[O-])cc(C=Nc2ncccc2O)c1O	mHTT CaM bind 72.0
COc1ccc(-c2ccc(CN3C(CC(C)C)C(=O)N(Cc4cn(CCC5OCCCO5)nn4)CCS3(=O)=O)cc2)cc1OC (centres undefined)	none
COc1ccc(NC(=O)CCC2CCCN(c3cc(NC4CC4)ncn3)C2)c(OC)c1 (centres undefined)	mHTT CaM bind 59.7
CC(=O)Nc1cccc(N=Cc2cc(Cc3ccccc3Cl)cc([N+](=O)[O-])c2O)c1	mHTT CaM bind 98
CCOC(CNC(=O)CC(NS(=O)(=O)c1ccc(OC)cc1)c1ccco1)OCC (centres undefined)	none
COc1cccc(C2CC(c3ccc(Cl)cc3)=NC(C(C)C)N2)c1O (centres undefined)	none
O=C(Nc1ccccc1-c1nc2ccccc2s1)c1cc(=O)c2ccccc2o1	none
CCCCC[C@@H](C)N1C[C@@H](COCc2ccccc2)Oc2cc(N3CCC[C@H]3C(N)=O)ccc2S1(=O)=O	none
COc1ccc(N2C[C@H](C)[C@@H](CC(=O)Nc3ccc(Br)cc3)C2=O)cc1	none
CCCCC(=O)NC(c1ccco1)c1cc([N+](=O)[O-])c2cccnc2c1O (centres undefined)	mHTT CaM bind 100
CCOc1ccc(CN2CCc3nc(N4CCCC4)ncc3C2)cc1	none
CC(C)N1CCn2c(nc3cc(C(=O)NCc4cc(F)ccc4F)ccc32)C1=O	none
Cc1nn(-c2ccccc2)c(C)c1N=Nc1ccccc1Oc1ccc(Cl)cc1Cl	none (no result: mHTT CaM bind)
Cc1cc(C)nc(SCCN2CCCC2)n1	none
CC(=O)N1CCc2cc(N3CC(C(=O)NC4CCCCCC4)CC3=O)ccc21 (centres undefined)	none
Cc1ccc2nc(C(=O)NCCN3CCCCC3C)cn2c1 (centres undefined)	none
O=C1OC(c2ccc(Cl)c([N+](=O)[O-])c2)=N/C1=C\c1ccccc1Br	none
Cc1ccccc1OCc1ccc(-c2nc(C#N)c(NCc3cccnc3)o2)o1	mHTT CaM bind 54.0
CC(=O)Oc1ccc2c(c1)Oc1cc(OC(C)=O)ccc1C21OC(=O)c2ccccc21	mHTT CaM bind 86.8
COc1ccc(-c2nc3cc(C)ccn3c2NC(=O)C2CCCC2)cc1	none
COC(=O)CN1N=C2c3ccccc3C(=O)c3cccc(c32)S1(=O)=O	none (no result: Pf apPOL block)
CS(=O)(=O)c1nc2ccccc2n1Cc1ccccc1F	none
Cc1noc(-c2cccnc2)c1C(=O)N1CCC(Cc2ccccc2)CC1	none
Nc1ccccc1SCC=CCSc1ccccc1N	none (no result: mHTT CaM bind)
CCOC(=O)C1=C(C)NC2=C(C(=O)c3ccccc32)C1c1ccc([N+](=O)[O-])cc1 (centres undefined)	none (no result: mHTT CaM bind)
Cc1ccccc1-c1noc(C2CCCN2C(=O)Nc2cc(F)ccc2F)n1 (centres undefined)	none
COc1ccc(C2CC(c3cc(Cl)ccc3O)=NN2)cc1OC (centres undefined)	mHTT CaM bind 74
Nc1sc(SCC(=O)NCc2ccc(F)cc2)nc1-c1ccccc1	mHTT CaM bind 91
O=C1Nc2ccccc2CCC1NCc1ccccn1 (centres undefined)	mHTT CaM bind 71.4
c1ccc(-c2ccc(-c3ccccn3)nn2)nc1	mHTT CaM bind 100 (no result: Pf apPOL block)
CCc1ccc(CN2CCC(C(=O)N3CCCC3)CC2)cc1	none
NNC(=O)CNS(=O)(=O)c1ccccc1	none
O=C1CC(c2ccco2)Sc2nc(-c3ccc(F)cc3)nn21 (centres undefined)	mHTT CaM bind 100
CC12CCC(C(=O)NCCCN3CCOCC3)(CC1=O)C2(C)C (centres undefined)	none
C[C@@H](c1ccccc1)N1C[C@H](COCc2ccccc2)Oc2cc(N3CCC[C@H]3C(N)=O)ccc2S1(=O)=O	none
COCCc1nnc(NC(=O)C(c2ccccc2)c2ccccc2)o1	mHTT CaM bind 96
O=C(CC1Sc2ccccc2NC1=O)NNC(=O)c1cc(C(F)(F)F)cc(C(F)(F)F)c1 (centres undefined)	Pf apPOL block 58.4 (no result: mHTT CaM bind)
CCCCC(=O)Nc1ccc2c(c1)CC(C(=O)NC1CCCCCC1)CO2 (centres undefined)	none
COc1ccc(-c2nc3ccc(C)cn3c2NC(=O)C2CCCC2)cc1	mHTT CaM bind 51
O=S(=O)(c1ccc(F)cc1)N1CCCc2ccccc21	none
COc1ccc(Nc2ncc3c(n2)CCN(Cc2ccccc2OC)C3)cc1	none
COc1ccc(NC(=O)C(c2cc3c(cc2[N+](=O)[O-])OCO3)N(C)Cc2ccccc2)cc1 (centres undefined)	mHTT CaM bind 61
CN1C(=O)C2CCCCN2c2ccc(C(=O)N3CCc4ccccc4C3)cc21 (centres undefined)	none
COc1ccc(CN2CCc3nc(Nc4ccc(F)cc4F)ncc3C2)c(OC)c1OC	mHTT CaM bind 53
Cc1ccc(C2=NN(C(=O)CN(C)C(=O)NC(C)C)C(c3ccccc3)C2)cc1C (centres undefined)	mHTT CaM bind 51.5
COc1ccc(-c2noc(Cn3ccnc3)n2)cc1	none
COc1ccc(OC)c(/C=C2/N=C(C3CCCCC3)OC2=O)c1	none
COCCN(CCOC)Cc1c(O)ccc2c1OC(=Cc1cccc(Br)c1)C2=O	none
N#CC1=C(S)NC2=C(C(=O)CCC2)C1Cc1ccccc1 (centres undefined)	mHTT CaM bind 59.0
O=C(Nc1ccccc1[N+](=O)[O-])c1ccc(Br)c(S(=O)(=O)Nc2ccccc2)c1	none
Cc1ccc(C)c(NC(=O)CN2CCc3ccccc3C2C(=O)N2CCCCC2)c1 (centres undefined)	none
Cc1ccc(CN2CC34C=CC(C)(O3)C(C(=O)O)C4C2=O)cc1 (centres undefined)	none
COc1ccc(C2CCCN2C(=O)c2ccc3c(c2)OCO3)cc1 (centres undefined)	none
COc1ccc(N2CCN(CC(O)COC3CC(C)CCC3C(C)C)CC2)cc1 (centres undefined)	mHTT CaM bind 61.7
CC(=O)Nc1nonc1N1C(=N)S/C(=C\c2ccc(-c3cccc(C(F)(F)F)c3)o2)C1=O	mHTT CaM bind 56
O=C(c1cccc(N2CCNC(c3ccccc3)C2)n1)N1CCN(c2ccccc2)CC1 (centres undefined)	none
COCCC1CCN(C(=O)c2ccc(C(F)(F)F)cc2)CC1	none
COc1cccc(C(=O)COc2ccc(Br)cc2)c1	none
Clc1ccc2nc(CSc3nncn3-c3ccccc3)c(Cl)n2c1	none
CCCn1cc(C(=O)N2CCC(N3CCCCC3)CC2)c2cccnc21	none
CCC1C(c2ccccc2)NC(c2ccccc2)CC1(C)O (centres undefined)	none
Cc1ccccc1-n1[nH]c(C)c(C=Nc2cc([N+](=O)[O-])cc([N+](=O)[O-])c2O)c1=O	mHTT CaM bind 53.0
Cc1ccn2c(NC(=O)C(C)(C)C)c(-c3cccc(F)c3)nc2c1	none
COc1ccccc1CNC(=O)C1(C)Cc2ccccc2C(=O)N1c1ccc(F)cc1 (centres undefined)	none
CCOc1ccc(C2=C(CN(C)C)C(c3ccc(F)cc3)c3ccccc3O2)cc1 (centres undefined)	mHTT CaM bind 91.0
CNC(=O)c1cccc(-c2noc(C)n2)c1	none
CCC(=O)Nc1cccnc1-c1ccc(C(=O)Nc2ccccc2OC)cc1	none
COCCN1C(=O)c2ccc(C(=O)OCC(=O)c3ccc(Cl)cc3)cc2C1=O	none
CCC1CN(C(=O)Nc2ccc(OC)cc2)c2ccccc2O1 (centres undefined)	none
